From PubChem
Shown are actives, neighbours in structure and some others; about 3.1% of the full set was active somewhere.
FadD28 FP inh: blocks FadD28 binding to the bisubstrate probe; fluorescence polarization; inhibition, % at 12.5 µM; 360,000 tested, 0.22% active; in the data active = inhibition above about 8.5%, passing the limit was not always enough
Mtb BioA inh: BioA (M. tuberculosis) enzyme inhibition. purified M. tuberculosis BioA enzyme, plate reader. inhibition, % at 9.99 µM. 360,000 tested, 0.096% active; in the data active = inhibition above about 40%
GDH-TPI counter-1: GDH-TPI coupled enzyme inhibition counter-screen; GDH-TPI coupled enzyme counterscreen, NADH absorbance; inhibition, % at 4.8 µM; 360,000 tested, 1.2% active; AID 588335; in the data active = inhibition above about 30%;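 also: 0% = DMSO wells and 100% = wells lacking the enzyme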
FBA Mtb inh: inhibitors of M. tuberculosis fructose-bisphosphate aldolase | inhibition, % at 1 µM | purified M. tuberculosis FBA, fluorescence read-out | P9WQA3 | 360,000 tested, 2.3% active | AID 588726;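 also: 0% = vehicle and 100% = reference inhibitor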
Target sequence (P9WQA3 whole entry, looked up): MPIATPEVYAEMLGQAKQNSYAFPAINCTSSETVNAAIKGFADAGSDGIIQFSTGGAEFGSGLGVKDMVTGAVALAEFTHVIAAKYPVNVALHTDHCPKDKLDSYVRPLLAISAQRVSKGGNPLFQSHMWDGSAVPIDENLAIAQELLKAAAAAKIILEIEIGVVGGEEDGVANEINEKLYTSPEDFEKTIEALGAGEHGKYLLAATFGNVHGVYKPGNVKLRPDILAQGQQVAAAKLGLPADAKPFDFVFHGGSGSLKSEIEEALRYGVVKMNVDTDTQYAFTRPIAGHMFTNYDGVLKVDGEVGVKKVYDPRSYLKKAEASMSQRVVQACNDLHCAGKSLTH
3CLpro inhibitor: SARS-CoV 3CLpro protease inhibition | P0C6X7 | recombinant SARS-CoV 3CLpro, quenched FRET peptide cleavage | 290,000 tested, 0.14% active | inhibition, % at 6 µM; in the data active = inhibition above about 12%
Mtb FBA inh conf: confirmation of M. tuberculosis fructose-bisphosphate aldolase inhibitors; 5,600 tested, 78% active; inhibition, % at 1 µM; shares compounds with FBA Mtb inh; purified M. tuberculosis FBA, fluorescence read-out;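 also: 0% = vehicle wells and 100% = reference inhibitor wells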
GDH-TPI counter-2: inhibits GDH-TPI coupling enzymes, flagging Mtb FBA hits; inhibition, % at 1 µM; 5,600 tested, 81% active; shares compounds with FBA Mtb inh; GDH-TPI coupled enzyme counterscreen, fluorescence; AID 652141; in the data active = inhibition above about 10%
* hit, by the source's call; · = no result given; + = active, no number. Rule as the data show it, unless noted: active = inhibition above about 27%; inactive = the rest.

SMILES	FadD28 FP inh	Mtb BioA inh	GDH-TPI counter-1	FBA Mtb inh	3CLpro inhibitor	Mtb FBA inh conf	GDH-TPI counter-2
C[C@H]1CN([C@@H](C)CO)C(=O)c2cc(NC(=O)Nc3cccc4ccccc34)ccc2O[C@@H]1CN(C)Cc1ccccc1	·	0	·	·	·	·	·
Cc1ccc(CNC(=O)c2cc3c(=O)n4ccccc4nc3n(Cc3ccco3)c2=N)cc1	-1	0	22	63*	·	54*	48*
COC(=O)C1=CN(Cc2ccc(OC)c(OC)c2)C=C(C(=O)OC)C1c1ccc(F)cc1	-2	10	24	97*	6	+	142*
Cc1nn(-c2ccccn2)c2c1-c1nc(N)ncc1CC2	-3	2	4	30*	-1	9	-1
CCCC#Cc1cnc2c(c1)C(=O)N([C@H](C)CO)C[C@H](C)[C@@H](CN(C)Cc1ccncc1)O2	·	1	·	·	·	·	·
COc1ccc(N=c2cc(-c3ccc(OC)cc3)oc3ccccc23)cc1	-1	·	18	13	-1	·	·
NC(=O)c1ccccc1NCC(=O)c1ccc(F)cc1	-3	·	-4	31*	0	103*	87*
Cc1[nH]c(C(=O)N/N=C/c2ccc(N(C)C)cc2)c(C)c1C(=O)N/N=C/c1ccc(N(C)C)cc1	0	·	45*	28*	-5	60*	44*
Cc1cc(C)cc(N(CC(=O)NC2CCCCC2)C(=O)CNC(=O)c2ccco2)c1	-1	-1	-1	1	1	·	·
C[C@@H]1CN([C@H](C)CO)C(=O)Cc2cc(NC(=O)Nc3ccc4c(c3)OCO4)ccc2O[C@H]1CN(C)Cc1ccncc1	·	-2	·	·	·	·	·
O=C(N[C@H]1CC[C@@H](CCNC(=O)c2ccccc2F)O[C@H]1CO)c1cnccn1	·	-3	·	·	·	·	·
CC(=O)OCC1OC(c2ccccc2)C(OC(C)=O)C(OC(C)=O)C1OC(C)=O (configuration not stated)	0	·	-4	0	-1	·	·
CCN(CC)CCn1c2ccccc2c2cnc(N)c(C#N)c21	-3	·	5	29*	-2	+	180*
N#C/C(=C(\O)c1ccco1)c1ccccn1	-1	0	8	9	1	·	·
CCOC(=O)c1cnn2c(C)cc(-c3ccccc3)nc12	-2	·	17	54*	0	+	+
O=C(NN1CCOCC1)c1cc(-c2cccs2)nc2ccccc12	-2	-1	20	51*	-7	36*	21*
COc1ccc(NC(=O)Nc2ccc3c(c2)C(=O)N([C@@H](C)CO)C[C@@H](C)[C@H](CN(C)Cc2ccccc2)OCCCC[C@H](C)O3)cc1	·	0	·	·	·	·	·
C/C=C/c1cnc2c(c1)C(=O)N([C@H](C)CO)C[C@H](C)[C@H](CN(C)C(=O)Cc1ccccn1)O2	·	-5	·	·	·	·	·
O=C(CCCCCn1c(=S)[nH]c2ccc(N3CCOCC3)cc2c1=O)NCc1ccc2c(c1)OCO2	-4	-1	-1	44*	3	+	+
C[C@H](CO)N1C[C@H](C)[C@H](CN(C)Cc2ccc(-c3ccccc3)cc2)Oc2c(NC(=O)Nc3ccc(C(F)(F)F)cc3)cccc2C1=O	·	-1	·	·	·	·	·
COCc1cn(CC[C@H]2CC[C@@H](NC(=O)Nc3ccc(F)cc3)[C@@H](CO)O2)nn1	·	4	·	·	·	·	·
O=C(C[C@@H]1CC[C@H](NC(=O)c2ccccn2)[C@H](CO)O1)NCc1cccc(F)c1	·	-1	·	·	·	·	·
C[C@@H]1CCCCO[C@H](CN(C)C(=O)NC2CCCCC2)[C@H](C)CN([C@H](C)CO)C(=O)c2cc(NC(=O)NC3CCCCC3)ccc2O1	·	-2	·	·	·	·	·
C[C@@H]1CCCCO[C@H](CN(C)C(=O)Nc2ccc(C(F)(F)F)cc2)[C@@H](C)CN([C@@H](C)CO)C(=O)c2cc(NC(=O)C3CCCCC3)ccc2O1	·	-1	·	·	·	·	·
COc1ccccc1-c1nnc(N)s1	1	·	4	46*	-1	86*	76*
O=C(c1cc2c(s1)-c1ccccc1OC2)N1CCN(c2ccccn2)CC1	-3	0	14	17	-1	·	·
CCOC(=O)c1cnn2c(C(F)(F)F)cc(-c3ccco3)nc12	-3	6	21	53*	-3	+	160*
N#Cc1nc(-c2ccccc2Cl)oc1NCC1CCCO1 (configuration not stated)	-3	2	28	19	2	·	·
